{"source": "the supplement of paper PMC8728848", "assay_in_all_cases": "glycan array binding signal (z-score within array); higher = stronger binding", "settings_in_all_cases": "glycan notation: IUPAC condensed, linker removed", "key": {"[1]": {"molecular_target": "Fuc(a1-2)Gal(b1-3)GalNAc(a1-3)[Fuc(a1-2)]Gal(b1-4)Glc", "outline": "(§1)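 The binding signal is a Z-score computed within each array and averaged over linkers. Arrays of the same protein sequence at different concentrations or buffers were also averaged together. Data originate from 3228 arrays in the Consortium for Functional Glycomics database, kept only where the protein sequence was available.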"}, "[2]": {"molecular_target": "Fuc(a1-2)Gal(b1-4)GlcNAc(b1-3)[Fuc(a1-3)[Gal(b1-4)]GlcNAc(b1-6)]Gal(b1-4)Glc", "outline": "as §1"}, "[3]": {"molecular_target": "Fuc(a1-2)Gal(b1-4)[Fuc(a1-3)]GlcNAc(b1-3)[Neu5Ac(a2-6)Gal(b1-4)GlcNAc(b1-6)]Gal(b1-4)Glc", "outline": "as §1"}, "[4]": {"molecular_target": "Fuc(a1-2)[Gal(a1-3)]Gal(b1-3)GlcNAc", "outline": "as §1"}, "[5]": {"molecular_target": "Fuc(a1-2)[Gal(a1-3)]Gal(b1-4)GlcNAc(b1-6)GalNAc", "outline": "as §1"}, "[6]": {"molecular_target": "Fuc(a1-2)[GalNAc(a1-3)]Gal(b1-3)GalNAc(b1-3)Gal(a1-4)Gal(b1-4)Glc", "outline": "as §1"}, "[7]": {"molecular_target": "Gal(a1-3)Gal(b1-4)GlcNAc(b1-2)Man", "outline": "as §1"}, "[8]": {"molecular_target": "Gal(b1-3)GlcNAc(b1-3)Gal(b1-4)GlcNAc", "outline": "as §1"}, "[9]": {"molecular_target": "Gal(b1-4)GlcNAc(b1-3)Gal(b1-3)GalNAc", "outline": "as §1"}, "[10]": {"molecular_target": "Gal(b1-4)GlcNAc(b1-3)Gal(b1-4)GlcNAc(b1-3)Gal(b1-4)GlcNAc(b1-2)Man(a1-3)[Gal(b1-4)GlcNAc(b1-3)Gal(b1-4)GlcNAc(b1-3)Gal(b1-4)GlcNAc(b1-2)Man(a1-6)]Man(b1-4)GlcNAc(b1-4)[Fuc(a1-6)]GlcNAc", "outline": "as §1"}, "[11]": {"molecular_target": "Gal(b1-4)GlcNAc(b1-3)Gal(b1-4)GlcNAc(b1-3)Gal(b1-4)GlcNAc(b1-2)[Gal(b1-4)GlcNAc(b1-3)Gal(b1-4)GlcNAc(b1-3)Gal(b1-4)GlcNAc(b1-6)]Man(a1-6)[Gal(b1-4)GlcNAc(b1-3)Gal(b1-4)GlcNAc(b1-3)Gal(b1-4)GlcNAc(b1-2)Man(a1-3)]Man(b1-4)GlcNAc(b1-4)[Fuc(a1-6)]GlcNAc", "outline": "as §1"}, "[12]": {"molecular_target": "Gal(b1-4)GlcNAc(b1-3)Gal(b1-4)GlcNAc(b1-3)Gal(b1-4)GlcNAc(b1-3)Gal(b1-4)GlcNAc(b1-2)Man(a1-3)[Gal(b1-4)GlcNAc(b1-3)Gal(b1-4)GlcNAc(b1-3)Gal(b1-4)GlcNAc(b1-3)Gal(b1-4)GlcNAc(b1-2)Man(a1-6)]Man(b1-4)GlcNAc(b1-4)GlcNAc", "outline": "as §1"}, "[13]": {"molecular_target": "Gal(b1-4)GlcNAc(b1-3)Gal(b1-4)GlcNAc(b1-3)Gal(b1-4)GlcNAc(b1-3)Gal(b1-4)GlcNAc(b1-2)Man(a1-3)[Gal(b1-4)GlcNAc(b1-3)Gal(b1-4)GlcNAc(b1-3)Gal(b1-4)GlcNAc(b1-3)Gal(b1-4)GlcNAc(b1-2)Man(a1-6)]Man(b1-4)GlcNAc(b1-4)[Fuc(a1-6)]GlcNAc", "outline": "as §1"}, "[14]": {"molecular_target": "Gal(b1-4)GlcNAc(b1-3)Gal(b1-4)GlcNAc(b1-3)Gal(b1-4)GlcNAc(b1-3)Gal(b1-4)GlcNAc(b1-2)[Gal(b1-4)GlcNAc(b1-3)Gal(b1-4)GlcNAc(b1-3)Gal(b1-4)GlcNAc(b1-3)Gal(b1-4)GlcNAc(b1-6)]Man(a1-6)[Gal(b1-4)GlcNAc(b1-3)Gal(b1-4)GlcNAc(b1-3)Gal(b1-4)GlcNAc(b1-3)Gal(b1-4)GlcNAc(b1-2)Man(a1-3)]Man(b1-4)GlcNAc(b1-4)[Fuc(a1-6)]GlcNAc", "outline": "as §1"}, "[15]": {"molecular_target": "Gal(b1-4)GlcNAc(b1-3)Gal(b1-4)GlcNAc(b1-3)Gal(b1-4)GlcNAc(b1-3)Gal(b1-4)GlcNAc(b1-3)Gal(b1-4)GlcNAc(b1-2)Man(a1-3)[Gal(b1-4)GlcNAc(b1-3)Gal(b1-4)GlcNAc(b1-3)Gal(b1-4)GlcNAc(b1-3)Gal(b1-4)GlcNAc(b1-3)Gal(b1-4)GlcNAc(b1-2)Man(a1-6)]Man(b1-4)GlcNAc(b1-4)GlcNAc", "outline": "as §1"}, "[16]": {"molecular_target": "Gal(b1-4)GlcNAc(b1-3)Gal(b1-4)GlcNAc(b1-3)Gal(b1-4)GlcNAc(b1-3)Gal(b1-4)GlcNAc(b1-3)Gal(b1-4)GlcNAc(b1-2)Man(a1-3)[Gal(b1-4)GlcNAc(b1-3)Gal(b1-4)GlcNAc(b1-3)Gal(b1-4)GlcNAc(b1-3)Gal(b1-4)GlcNAc(b1-3)Gal(b1-4)GlcNAc(b1-2)Man(a1-6)]Man(b1-4)GlcNAc(b1-4)[Fuc(a1-6)]GlcNAc", "outline": "as §1"}, "[17]": {"molecular_target": "Gal(b1-4)GlcNAc(b1-3)Gal(b1-4)GlcNAc(b1-3)Gal(b1-4)GlcNAc(b1-3)Gal(b1-4)GlcNAc(b1-3)Gal(b1-4)GlcNAc(b1-2)[Gal(b1-4)GlcNAc(b1-3)Gal(b1-4)GlcNAc(b1-3)Gal(b1-4)GlcNAc(b1-3)Gal(b1-4)GlcNAc(b1-3)Gal(b1-4)GlcNAc(b1-6)]Man(a1-6)[Gal(b1-4)GlcNAc(b1-3)Gal(b1-4)GlcNAc(b1-3)Gal(b1-4)GlcNAc(b1-3)Gal(b1-4)GlcNAc(b1-3)Gal(b1-4)GlcNAc(b1-2)Man(a1-3)]Man(b1-4)GlcNAc(b1-4)[Fuc(a1-6)]GlcNAc", "outline": "as §1"}, "[18]": {"molecular_target": "Gal(b1-4)GlcNAc(b1-3)Gal(b1-4)GlcNAc(b1-3)Gal(b1-4)GlcNAc(b1-3)Gal(b1-4)GlcNAc(b1-3)Gal(b1-4)GlcNAc(b1-3)Gal(b1-4)GlcNAc(b1-2)Man(a1-3)[Gal(b1-4)GlcNAc(b1-3)Gal(b1-4)GlcNAc(b1-3)Gal(b1-4)GlcNAc(b1-3)Gal(b1-4)GlcNAc(b1-3)Gal(b1-4)GlcNAc(b1-3)Gal(b1-4)GlcNAc(b1-2)Man(a1-6)]Man(b1-4)GlcNAc(b1-4)GlcNAc", "outline": "as §1"}, "[19]": {"molecular_target": "Gal(b1-4)GlcNAc(b1-3)Gal(b1-4)GlcNAc(b1-3)[Gal(b1-4)GlcNAc(b1-3)Gal(b1-4)GlcNAc(b1-6)]GalNAc", "outline": "as §1"}, "Gal3S(b1-4)Glc": {"molecular_target": "Gal3S(b1-4)Glc", "outline": "as §1"}, "GalNAc(b1-3)Gal": {"molecular_target": "GalNAc(b1-3)Gal", "outline": "as §1"}, "GalNAc(b1-4)GlcNAc6S": {"molecular_target": "GalNAc(b1-4)GlcNAc6S", "outline": "as §1"}, "[20]": {"molecular_target": "Glc(a1-6)Glc(a1-6)Glc(a1-6)Glc", "outline": "as §1"}, "[21]": {"molecular_target": "GlcNAc(b1-2)Man(a1-3)[GlcNAc(b1-2)Man(a1-6)]Man(b1-4)GlcNAc(b1-4)GlcNAc", "outline": "as §1"}, "GlcNAc(b1-3)Gal": {"molecular_target": "GlcNAc(b1-3)Gal", "outline": "as §1"}, "[22]": {"molecular_target": "GlcNAc(b1-3)Gal(b1-4)GlcNAc(b1-3)Gal(b1-4)GlcNAc(b1-2)Man(a1-3)[GlcNAc(b1-3)Gal(b1-4)GlcNAc(b1-3)Gal(b1-4)GlcNAc(b1-2)Man(a1-6)]Man(b1-4)GlcNAc(b1-4)GlcNAc", "outline": "as §1"}, "[23]": {"molecular_target": "GlcNAc(b1-3)Gal(b1-4)GlcNAc(b1-3)Gal(b1-4)GlcNAc(b1-3)Gal(b1-4)GlcNAc(b1-3)Gal(b1-4)GlcNAc(b1-2)Man(a1-3)[GlcNAc(b1-3)Gal(b1-4)GlcNAc(b1-3)Gal(b1-4)GlcNAc(b1-3)Gal(b1-4)GlcNAc(b1-3)Gal(b1-4)GlcNAc(b1-2)Man(a1-6)]Man(b1-4)GlcNAc(b1-4)GlcNAc", "outline": "as §1"}, "[24]": {"molecular_target": "GlcNAc(b1-3)Gal(b1-4)GlcNAc(b1-3)Gal(b1-4)GlcNAc(b1-3)Gal(b1-4)GlcNAc(b1-3)Gal(b1-4)GlcNAc(b1-2)[GlcNAc(b1-3)Gal(b1-4)GlcNAc(b1-3)Gal(b1-4)GlcNAc(b1-3)Gal(b1-4)GlcNAc(b1-3)Gal(b1-4)GlcNAc(b1-6)]Man(a1-6)[GlcNAc(b1-3)Gal(b1-4)GlcNAc(b1-3)Gal(b1-4)GlcNAc(b1-3)Gal(b1-4)GlcNAc(b1-3)Gal(b1-4)GlcNAc(b1-2)Man(a1-3)]Man(b1-4)GlcNAc(b1-4)[Fuc(a1-6)]GlcNAc", "outline": "as §1"}, "Kdn(a2-3)Gal(b1-3)GalNAc": {"molecular_target": "Kdn(a2-3)Gal(b1-3)GalNAc", "outline": "as §1"}, "Man(a1-3)[Man(a1-6)]Man": {"molecular_target": "Man(a1-3)[Man(a1-6)]Man", "outline": "as §1"}}, "note": "The sample as a whole holds a higher share of the strongest signals than the screen did."}
{"binder": "LSL-150 (Laetiporus sulphureus), Q7Z8V1 (protein) MTDIYIPPEGLYFRLLGFASRQVIFARNSPSPDVGLSPVNDQATDQYFSLIYGTGEHAGLYAIKSKATGKVLFSRRPAEPYVGQIDGDGRYPDNWFKIEPGKTYLSKYFRLVQPSTGTALVSRTHLQPYFWNHPQTEVFDDQYFTFLFEDHHHHHH", "values": [{"measurement": "glycan array binding signal (z-score)", "setting": "[1]", "value": -0.208}, {"measurement": "glycan array binding signal (z-score)", "setting": "[2]", "value": -0.2}, {"measurement": "glycan array binding signal (z-score)", "setting": "[3]", "value": -0.204}, {"measurement": "glycan array binding signal (z-score)", "setting": "[4]", "value": -0.206}, {"measurement": "glycan array binding signal (z-score)", "setting": "[5]", "value": -0.207}, {"measurement": "glycan array binding signal (z-score)", "setting": "[6]", "value": -0.209}, {"measurement": "glycan array binding signal (z-score)", "setting": "[7]", "value": -0.208}, {"measurement": "glycan array binding signal (z-score)", "setting": "[8]", "value": -0.124}, {"measurement": "glycan array binding signal (z-score)", "setting": "[9]", "value": -0.205}, {"measurement": "glycan array binding signal (z-score)", "setting": "[10]", "value": 5.23}, {"measurement": "glycan array binding signal (z-score)", "setting": "[11]", "value": 5.29}, {"measurement": "glycan array binding signal (z-score)", "setting": "[12]", "value": 5.88}, {"measurement": "glycan array binding signal (z-score)", "setting": "[13]", "value": 6.24}, {"measurement": "glycan array binding signal (z-score)", "setting": "[14]", "value": 6.23}, {"measurement": "glycan array binding signal (z-score)", "setting": "[15]", "value": 5.44}, {"measurement": "glycan array binding signal (z-score)", "setting": "[16]", "value": 6.16}, {"measurement": "glycan array binding signal (z-score)", "setting": "[17]", "value": 6.2}, {"measurement": "glycan array binding signal (z-score)", "setting": "[18]", "value": 5.13}, {"measurement": "glycan array binding signal (z-score)", "setting": "[19]", "value": 0.034}, {"measurement": "glycan array binding signal (z-score)", "setting": "Gal3S(b1-4)Glc", "value": -0.196}, {"measurement": "glycan array binding signal (z-score)", "setting": "GalNAc(b1-3)Gal", "value": -0.207}, {"measurement": "glycan array binding signal (z-score)", "setting": "GalNAc(b1-4)GlcNAc6S", "value": -0.203}, {"measurement": "glycan array binding signal (z-score)", "setting": "[20]", "value": -0.207}, {"measurement": "glycan array binding signal (z-score)", "setting": "[21]", "value": -0.205}, {"measurement": "glycan array binding signal (z-score)", "setting": "GlcNAc(b1-3)Gal", "value": -0.195}, {"measurement": "glycan array binding signal (z-score)", "setting": "[22]", "value": 0.937}, {"measurement": "glycan array binding signal (z-score)", "setting": "[23]", "value": 5.26}, {"measurement": "glycan array binding signal (z-score)", "setting": "[24]", "value": 7.09}, {"measurement": "glycan array binding signal (z-score)", "setting": "Kdn(a2-3)Gal(b1-3)GalNAc", "value": -0.201}, {"measurement": "glycan array binding signal (z-score)", "setting": "Man(a1-3)[Man(a1-6)]Man", "value": -0.2}]}
